Experimental data from PubChem BioAssay (NCI).
The panel holds about 83,000 compounds, 20% with a hit somewhere; the sample as a whole holds those more often.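 Activity criterion: percent growth below 10, measured after cells in 96-well plates were exposed to a single compound concentration for 48 hours.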 Calls of active or inactive are those of the source.

What follows are compounds tested on SN12C renal (assay: NCI-60 one-dose screen, 48 h (100 = growth as untreated, 0 = no growth, -100 = all killed)). Settings: 10 µM unless noted.

SMILES | growth
CCOC(=O)[C@@H](C)C[C@H](Cc1ccccc1)NC(=O)c1csc([C@@H](C[C@H](C(C)C)N(C)C(=O)[C@H](CC)NC(=O)[C@H]2CCCCN2C)OC(C)=O)n1 | 19.1% (inactive)
CCN(CCO)C(Cc1ccccc1)c1ccccc1 (configuration not stated) | 102% (inactive)
C1CCC([PH+](C2CCCCC2)C2CCCCC2[PH+](C2CCCCC2)C2CCCCC2)CC1.O=C(C1[CH-]CCCC1)C1CCCC[N-]1.[Au] (configuration not stated) | -52.3% (active)
Cn1cc(-c2csc(-c3cn(CCN4CCOCC4)c4ccc(F)cc34)n2)c2cccnc21 | 61.4% (inactive)
O=[N+]([O-])c1cc(I)cc([N+](=O)[O-])c1 | 103% (inactive)
O=[N+]([O-])CC(O)C(Cl)(Cl)Cl (configuration not stated) | 106% (inactive)
N#C[S-].[Au+].c1ccc(CN2[CH-]N(Cc3ccccc3)C(c3ccccc3)=C2c2ccccc2)cc1 | 6.67% (active)
CC[C@H](NC(=O)[C@H]1CCCCN1C)C(=O)N(C)[C@H](C[C@@H](OC(C)=O)c1nc(C(=O)N[C@@H](Cc2ccccc2)C[C@H](C)C(=O)O)cs1)C(C)C | 17.1% (inactive)
CC(=O)O[C@H](C[C@H](C(C)C)N(C)C(=O)[C@@H](NC(=O)[C@H]1CCCCN1C)C(C)C)c1cccc(C(=O)N[C@@H](Cc2ccccc2)C[C@H](C)C(=O)O)n1 | 22% (inactive)
[Cl][Hg][c]1cc[c]([Hg][Cl])o1 | 34.9% (inactive)
Clc1ccc(N2COOC3(OOC2)C2CC4CC(C2)CC3C4)cc1 | 66.9% (inactive)
COC(=O)[C@@H](C)C[C@H](Cc1ccccc1)NC(=O)c1nc([C@@H](C[C@H](C(C)C)N(C)C(=O)[C@@H](NC(=O)[C@H]2CCCCN2C)C(C)C)OC(C)=O)sc1C | 18.3% (inactive)
